Test results taken from PubChem BioAssay (EPA / NIEHS).
Active and inactive are the calls of the source. Rule for the calls: active = hit-call score of the fitted dose curve at least 0.9, where 1 is the maximum; inactive = score below 0.9.

Columns and labels:
[1] = ATG_GRE_CIS: Attagene CIS-FACTORIAL HepG2 Assay for human Glucocorticoid Response Elements (GRE) (AID 2282947); conditions: HepG2 GRE cis-reporter, Attagene multiplex mRNA; actives raise or lower the signal
Method in brief: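 Endogenous transcription factor activity is read through cis-element reporter constructs transiently transfected into HepG2 cells. After 24 h treatment, labelled RT-PCR products are resolved by capillary electrophoresis; DMSO sets baseline for bidirectional curve fitting.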

[2] = ATG_ISRE_CIS: Attagene CIS-FACTORIAL HepG2 Assay for human Interferon Regulatory Factor 1 (IRF1) binding to an Interferon-Stimulated Response Element (ISRE) (AID 2282948); conditions: HepG2 ISRE cis-reporter (Attagene), mRNA transcription readout; actives raise or lower the signal
Method in brief: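 Cell-based cis-reporter assay; HepG2; 24 h exposure; reporter mRNA by RT-PCR plus capillary electrophoresis fluorescence; activity in either direction scored relative to DMSO.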

[3] = ATG_M_32_CIS: Attagene CIS-FACTORIAL HepG2 Assay for M32 Transcription Factor (Internal Marker) (AID 2282949); conditions: HepG2 Attagene cis-factorial M32 reporter, mRNA; actives raise or lower the signal;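 note: background control marker of the multiplexed CIS panel rather than a real target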
Method in brief: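 Following 24 h chemical exposure of HepG2 cells transiently expressing cis-promoter reporter constructs, reporter transcript levels were determined by RT-PCR with fluorescent labelling and capillary electrophoresis, then fitted bidirectionally against DMSO.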

[4] = ATG_M_06_CIS: Attagene CIS-FACTORIAL HepG2 Assay for M06 Transcription Factor (Internal Marker) (AID 2282950); conditions: HepG2 Attagene CIS-FACTORIAL M06 internal marker reporter; actives raise or lower the signal
Method in brief: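 Internal background marker within multiplexed cis-reporter HepG2 system. Cells transiently transfected, dosed 24 h; reporter mRNA measured by RT-PCR, HpaI digestion and capillary electrophoresis. Bidirectional fit relative to DMSO.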

[5] = target: Hypoxia-inducible factor 1-alpha (Homo sapiens) (UniProt Q16665); experiment: ATG_HIF1a_CIS: Attagene CIS-FACTORIAL HepG2 Assay for human Hypoxia Inducible Factor 1 (HIF1A) (AID 2282951); conditions: HepG2 Attagene cis-factorial HIF1a reporter transcription; actives raise or lower the signal
Chain of Hypoxia-inducible factor 1-alpha (Homo sapiens) (Q16665 whole entry, looked up): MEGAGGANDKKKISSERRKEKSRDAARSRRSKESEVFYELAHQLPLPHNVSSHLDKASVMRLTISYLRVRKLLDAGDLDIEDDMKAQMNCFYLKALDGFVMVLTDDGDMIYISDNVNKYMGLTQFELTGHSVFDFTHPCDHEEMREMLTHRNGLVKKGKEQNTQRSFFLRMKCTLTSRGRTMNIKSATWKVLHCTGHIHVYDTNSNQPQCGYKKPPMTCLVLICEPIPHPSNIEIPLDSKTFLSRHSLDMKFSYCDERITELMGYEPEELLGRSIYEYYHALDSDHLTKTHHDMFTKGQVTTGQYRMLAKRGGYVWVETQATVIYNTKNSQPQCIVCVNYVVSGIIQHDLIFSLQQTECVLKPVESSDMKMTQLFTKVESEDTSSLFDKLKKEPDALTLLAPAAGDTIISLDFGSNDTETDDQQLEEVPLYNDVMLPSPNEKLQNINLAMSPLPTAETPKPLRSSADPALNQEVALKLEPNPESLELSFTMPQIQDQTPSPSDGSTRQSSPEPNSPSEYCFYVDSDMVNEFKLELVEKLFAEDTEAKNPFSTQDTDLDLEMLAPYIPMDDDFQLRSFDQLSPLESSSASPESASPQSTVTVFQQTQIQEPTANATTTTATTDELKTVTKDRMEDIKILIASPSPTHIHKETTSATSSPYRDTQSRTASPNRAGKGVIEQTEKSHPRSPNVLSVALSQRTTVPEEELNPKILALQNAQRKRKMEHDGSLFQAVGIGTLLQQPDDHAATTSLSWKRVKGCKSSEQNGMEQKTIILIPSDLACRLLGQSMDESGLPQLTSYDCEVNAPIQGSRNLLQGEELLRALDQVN
Method in brief: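 Cis-element reporter constructs were transiently transfected into HepG2 cells, which were treated for 24 h; reporter RNA was reverse-transcribed, amplified, labelled and resolved by capillary electrophoresis.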

[6] = target: Hepatocyte nuclear factor 6 (Homo sapiens) (UniProt Q9UBC0); experiment: ATG_HNF6_CIS: Attagene CIS-FACTORIAL HepG2 Assay for human Hepatocyte Nuclear Factor 6 (HNF6) (AID 2282952); conditions: HepG2 Attagene cis-factorial HNF6 reporter transcription; actives raise or lower the signal
Chain of Hepatocyte nuclear factor 6 (Homo sapiens) (Q9UBC0 whole entry, looked up): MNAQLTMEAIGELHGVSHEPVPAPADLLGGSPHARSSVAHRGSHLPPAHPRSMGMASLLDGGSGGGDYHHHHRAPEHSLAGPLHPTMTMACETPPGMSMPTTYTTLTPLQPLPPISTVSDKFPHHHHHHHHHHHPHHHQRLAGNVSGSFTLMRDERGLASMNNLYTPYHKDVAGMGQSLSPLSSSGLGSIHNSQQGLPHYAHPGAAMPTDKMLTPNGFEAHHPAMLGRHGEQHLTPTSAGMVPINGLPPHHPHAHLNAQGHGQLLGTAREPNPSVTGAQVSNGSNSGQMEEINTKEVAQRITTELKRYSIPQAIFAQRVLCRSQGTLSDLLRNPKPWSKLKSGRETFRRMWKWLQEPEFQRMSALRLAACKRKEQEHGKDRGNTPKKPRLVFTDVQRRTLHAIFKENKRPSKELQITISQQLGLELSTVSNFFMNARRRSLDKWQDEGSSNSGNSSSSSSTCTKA
Method in brief: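 HepG2 cells transiently transfected with cis-element-driven multiple reporter transcription units, dosed 24 h; reporter mRNA quantified by RT-PCR, FAM primer extension, HpaI digestion and capillary electrophoresis; bidirectional fit versus DMSO baseline.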

[7] = target: Heat shock factor protein 1 (Homo sapiens) (UniProt Q00613); experiment: ATG_HSE_CIS: Attagene CIS-FACTORIAL HepG2 Assay for human Heat Shock Transcription Factor 1 (HSE) (AID 2282953); conditions: HepG2 HSE cis-reporter, Attagene RNA transcription; actives raise or lower the signal
Chain of Heat shock factor protein 1 (Homo sapiens) (Q00613 whole entry, looked up): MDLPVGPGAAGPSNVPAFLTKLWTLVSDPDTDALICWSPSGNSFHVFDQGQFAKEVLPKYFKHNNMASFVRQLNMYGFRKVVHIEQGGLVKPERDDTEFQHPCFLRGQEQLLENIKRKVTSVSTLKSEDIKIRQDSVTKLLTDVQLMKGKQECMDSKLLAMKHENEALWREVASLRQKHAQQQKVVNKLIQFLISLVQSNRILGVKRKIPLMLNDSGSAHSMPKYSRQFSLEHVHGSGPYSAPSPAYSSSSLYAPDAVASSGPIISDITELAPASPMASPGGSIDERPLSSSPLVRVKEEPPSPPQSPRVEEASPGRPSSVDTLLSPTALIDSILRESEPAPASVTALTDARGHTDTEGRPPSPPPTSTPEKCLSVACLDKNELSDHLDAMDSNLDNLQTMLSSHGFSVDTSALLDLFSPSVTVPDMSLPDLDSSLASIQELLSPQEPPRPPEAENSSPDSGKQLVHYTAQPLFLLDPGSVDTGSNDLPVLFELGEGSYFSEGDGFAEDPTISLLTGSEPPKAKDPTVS
Method in brief: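 HepG2 cells transfected with cis-promoter reporter units sensing endogenous transcription factor activity; reporter mRNA quantified 24 h post-dose by RT-PCR and capillary electrophoresis of 6-FAM-labelled products. Bidirectional fitting against DMSO.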

[8] = ATG_MRE_CIS: Attagene CIS-FACTORIAL HepG2 Assay for human Metal Responsive Element (MRE) (AID 2282954); conditions: HepG2 MRE cis-reporter transcription, Attagene multiplex; actives raise or lower the signal
Method in brief: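 Fluorescent reporter fragments separated by capillary electrophoresis give mRNA induction for the MRE unit after 24 h treatment of transfected HepG2 cells. Endogenous transcription-factor activity is read; DMSO serves as negative control and baseline.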

[9] = ATG_PBREM_CIS: Attagene CIS-FACTORIAL HepG2 Assay for human Phenobarbital-responsive Enhancer Module (PBREM) (AID 2282955); conditions: HepG2 PBREM cis-reporter, Attagene multiplexed transcription; actives raise or lower the signal
Method in brief: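 Multiplexed cis-reporter readout in human hepatoma HepG2 cells; PBREM-regulated transcript quantified after 24 h exposure by fluorescent RT-PCR fragment analysis. Signal changes up or down fitted relative to DMSO.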

[10] = target: Paired box protein Pax-6 (Homo sapiens) (UniProt P26367); experiment: ATG_Pax6_CIS: Attagene CIS-FACTORIAL HepG2 Assay for human Paired Box 6 (PAX6) (AID 2282956); conditions: HepG2 CIS-FACTORIAL PAX6 reporter transcription, RNA readout; actives raise or lower the signal
Chain of Paired box protein Pax-6 (Homo sapiens) (P26367 whole entry, looked up): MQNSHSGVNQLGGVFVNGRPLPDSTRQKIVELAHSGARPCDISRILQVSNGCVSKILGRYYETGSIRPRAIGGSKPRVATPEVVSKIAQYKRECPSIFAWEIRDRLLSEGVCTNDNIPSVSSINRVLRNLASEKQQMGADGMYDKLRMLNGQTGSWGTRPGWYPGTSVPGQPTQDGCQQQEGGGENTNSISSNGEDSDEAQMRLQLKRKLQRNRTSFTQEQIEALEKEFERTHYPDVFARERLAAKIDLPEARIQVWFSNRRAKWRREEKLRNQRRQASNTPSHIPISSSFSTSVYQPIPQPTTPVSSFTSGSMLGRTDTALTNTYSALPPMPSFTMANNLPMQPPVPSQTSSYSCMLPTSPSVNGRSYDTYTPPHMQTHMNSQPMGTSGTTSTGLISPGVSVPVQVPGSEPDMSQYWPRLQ
Method in brief: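 Multiplexed cis-reporter HepG2 system; 24 h treatment; reporter mRNA read by RT-PCR/CE fluorescence; bidirectional fit vs DMSO.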

[11] = ATG_PXRE_CIS: Attagene CIS-FACTORIAL HepG2 Assay for human Pregnane X Receptor Element (PXRE) (AID 2282957); conditions: HepG2 Attagene CIS-FACTORIAL PXRE reporter, mRNA; actives raise or lower the signal
Method in brief: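 HepG2 cells transiently transfected with cis-regulated multiple reporter transcription units; endogenous factor activity measured as reporter mRNA 24 h after dosing. RT-PCR, fluorescent primer extension, HpaI digestion, capillary electrophoresis; bidirectional fit versus DMSO baseline.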

[12] = ATG_PPRE_CIS: Attagene CIS-FACTORIAL HepG2 Assay for human Peroxisome Proliferator-activated Response Element (PPRE) (AID 2282958); conditions: HepG2 PPRE cis-element reporter, Attagene transcription factor profiling; actives raise or lower the signal
Method in brief: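 DMSO served as negative control and baseline for bidirectional curve fitting. Signal came from PPRE-regulated reporter mRNA in HepG2 cells, measured 24 h post-dosing by RT-PCR, 6-FAM primer extension and capillary electrophoresis.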

[13] = ATG_RORE_CIS: Attagene CIS-FACTORIAL HepG2 Assay for human RAR-related Orphan Receptor Element (RORE) (AID 2282959); conditions: HepG2 Attagene cis-factorial RORE reporter, mRNA; actives raise or lower the signal
Method in brief: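 Transfect HepG2 with MRTUs; treat 24 h; extract RNA; RT with oligo(dT); PCR with reporter-specific primers; 6-FAM primer extension; HpaI digest 2 h at 37 C; capillary electrophoresis. Fit vs DMSO, bidirectional.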

[14] = ATG_Sox_CIS: Attagene CIS-FACTORIAL HepG2 Assay for human SRY-box transcription factor (SOX) (AID 2282960); conditions: HepG2 Attagene cis-factorial SOX reporter, mRNA; actives raise or lower the signal
Method in brief: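 Fluorescence-labelled cDNA fragments from reporter transcripts, sized by CE, give the signal. Cells: HepG2, transiently transfected with cis-regulated reporter units. Exposure 24 h; DMSO negative control; bidirectional curve fitting.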

[15] = target: Transcription factor Sp1 (Homo sapiens) (UniProt P08047); experiment: ATG_Sp1_CIS: Attagene CIS-FACTORIAL HepG2 Assay for human Specificity Protein 1 (Sp1) (AID 2282961); conditions: HepG2 Sp1 cis-reporter transcription, actives raise or lower the signal
Chain of Transcription factor Sp1 (Homo sapiens) (P08047 whole entry, looked up): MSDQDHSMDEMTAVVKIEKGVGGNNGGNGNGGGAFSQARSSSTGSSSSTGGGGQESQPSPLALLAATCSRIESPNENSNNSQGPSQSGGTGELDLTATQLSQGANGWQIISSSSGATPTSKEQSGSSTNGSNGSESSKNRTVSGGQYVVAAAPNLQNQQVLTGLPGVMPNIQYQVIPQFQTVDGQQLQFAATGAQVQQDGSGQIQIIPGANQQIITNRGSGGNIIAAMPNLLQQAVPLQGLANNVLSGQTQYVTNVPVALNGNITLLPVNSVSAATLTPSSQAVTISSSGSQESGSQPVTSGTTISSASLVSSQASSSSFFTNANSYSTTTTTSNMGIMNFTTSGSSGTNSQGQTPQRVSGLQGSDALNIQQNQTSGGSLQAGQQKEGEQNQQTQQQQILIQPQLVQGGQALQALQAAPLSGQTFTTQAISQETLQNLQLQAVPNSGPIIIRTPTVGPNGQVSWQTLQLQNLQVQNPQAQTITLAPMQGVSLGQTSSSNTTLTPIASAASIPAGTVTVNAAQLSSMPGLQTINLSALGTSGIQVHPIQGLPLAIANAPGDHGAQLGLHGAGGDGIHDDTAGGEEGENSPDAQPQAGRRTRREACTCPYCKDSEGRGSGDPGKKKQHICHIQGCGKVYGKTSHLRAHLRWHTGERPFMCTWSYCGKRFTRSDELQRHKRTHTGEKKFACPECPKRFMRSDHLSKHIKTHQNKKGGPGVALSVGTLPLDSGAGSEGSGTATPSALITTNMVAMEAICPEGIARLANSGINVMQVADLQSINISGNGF
Method in brief: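 Chemicals are dosed onto HepG2 cells transfected with multiple cis-promoter reporter constructs, and after 24 h reporter RNA is reverse-transcribed, PCR-amplified and resolved by capillary electrophoresis for fluorescence quantitation; activity is scored up or down against DMSO.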

[16] = ATG_SREBP_CIS: Attagene CIS-FACTORIAL HepG2 Assay for human Sterol Regulatory Element Binding (SREBP) (AID 2282962); conditions: HepG2 Attagene cis-factorial SREBP reporter, mRNA; actives raise or lower the signal
Method in brief: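 mRNA induction of transfected cis-promoter reporters in HepG2 cells, 24 h post-dose. Detection: RT-PCR with 6-FAM-labelled products, HpaI digest, capillary electrophoresis. DMSO served as negative control and baseline.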

[17] = target: Signal transducer and activator of transcription 3 (Homo sapiens) (UniProt P40763); experiment: ATG_STAT3_CIS: Attagene CIS-FACTORIAL HepG2 Assay for human Signal Transducer and Activator of Transcription 3 (STAT3) (AID 2282963); conditions: HepG2, Attagene cis-factorial STAT3 reporter transcription; actives raise or lower the signal
Chain of Signal transducer and activator of transcription 3 (Homo sapiens) (P40763 whole entry, looked up): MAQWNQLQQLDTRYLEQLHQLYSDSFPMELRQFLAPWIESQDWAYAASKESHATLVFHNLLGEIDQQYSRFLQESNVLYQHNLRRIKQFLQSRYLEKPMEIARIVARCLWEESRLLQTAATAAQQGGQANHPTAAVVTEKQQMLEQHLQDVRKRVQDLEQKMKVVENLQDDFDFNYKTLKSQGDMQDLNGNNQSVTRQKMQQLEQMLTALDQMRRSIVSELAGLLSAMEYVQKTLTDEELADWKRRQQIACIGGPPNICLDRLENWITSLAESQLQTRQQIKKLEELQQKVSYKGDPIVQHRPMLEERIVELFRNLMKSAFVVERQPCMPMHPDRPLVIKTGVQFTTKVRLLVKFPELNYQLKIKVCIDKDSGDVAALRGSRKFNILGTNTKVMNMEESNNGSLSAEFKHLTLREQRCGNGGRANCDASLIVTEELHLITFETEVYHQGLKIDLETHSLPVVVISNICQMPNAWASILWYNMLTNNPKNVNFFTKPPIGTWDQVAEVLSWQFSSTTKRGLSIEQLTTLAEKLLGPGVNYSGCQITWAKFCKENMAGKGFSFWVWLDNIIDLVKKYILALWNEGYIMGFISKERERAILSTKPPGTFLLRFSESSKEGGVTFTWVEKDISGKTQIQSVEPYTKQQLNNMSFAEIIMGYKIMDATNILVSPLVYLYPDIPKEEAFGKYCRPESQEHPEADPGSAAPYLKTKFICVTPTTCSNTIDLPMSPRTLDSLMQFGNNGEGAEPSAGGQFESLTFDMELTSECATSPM
Method in brief: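 Values derive from bidirectional fits relative to DMSO of reporter mRNA levels, measured by RT-PCR with capillary electrophoresis, in HepG2 cells carrying transiently transfected cis-regulated reporter units and exposed 24 h.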

[18] = ATG_TCF_b_cat_CIS: Attagene CIS-FACTORIAL HepG2 Assay for human T-Cell-Factor with beta-catenin (TCF/b-cat) (AID 2282965); conditions: HepG2 TCF/beta-catenin cis-reporter transcription, actives raise or lower the signal
Method in brief: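 HepG2, transient MRTU transfection, cis-element-driven reporters (endogenous TFs). 24 h compound exposure. Readout: reporter mRNA by RT-PCR + 6-FAM primer extension, HpaI digest, capillary electrophoresis. Gain/loss fit vs DMSO baseline.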

[19] = ATG_TAL_CIS: Attagene CIS-FACTORIAL HepG2 Assay for human TAL Basal Promoter (AID 2282966); conditions: HepG2 Attagene cis-factorial TAL promoter reporter; actives raise or lower the signal;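 note: background control endpoint measuring basal TAL promoter reporter mRNA not a specific factor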
Method in brief: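 HepG2 cells were transiently transfected with promoter-driven multiplexed reporter units and dosed for 24 h. Reporter mRNA was measured by RT-PCR with capillary electrophoresis fluorescence; bidirectional fits used DMSO as baseline, serving as a background control.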

[20] = ATG_TA_CIS: Attagene CIS-FACTORIAL HepG2 Assay for human TA Basal Promoter (AID 2282964); conditions: HepG2 Attagene CIS-factorial TA basal promoter reporter; actives raise or lower the signal
Method in brief: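 HepG2 cells transiently transfected with multiple reporter units under cis promoter elements, reporting endogenous transcription factor activity; this endpoint tracks the TA basal promoter as background control. Reporter mRNA after 24 h dosing measured by RT-PCR/capillary electrophoresis; bidirectional fits versus DMSO.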

Measured: AC50

O=[N+]([O-])c1ccc(Oc2ccc(Cl)cc2Cl)cc1
active: [8] 50.1 µM | [9] 22.5 µM | [10] 31.9 µM | [11] 25.8 µM | [13] 27.5 µM
not listed: [20]
inactive: all other assays above

CCCCCCCCOC(=O)c1ccc(C(=O)OCCCCCCCC)c(C(=O)OCCCCCCCC)c1
active: [5] 23.7 µM
not listed: [4] | [13]
inactive: all other assays above

COC(=O)c1ccccc1N
active: [11] 100 µM
not listed: [4] | [20]
inactive: all other assays above

Nc1ccc(Cl)cc1N
active: [5] 27.6 µM | [8] 22.9 µM | [10] 27.4 µM | [11] 26.1 µM | [13] 27.7 µM | [14] 26.8 µM | [20] 9.74 µM
not listed: [12]
inactive: all other assays above
